The record followed here is PubChem BioAssay (NCI).

Among the test systems are SR leukemia; RPMI-8226 leukemia; OVCAR-8 ovarian; OVCAR-5 ovarian; OVCAR-4 ovarian; SK-OV-3 ovarian; IGROV1 ovarian; HS 578T breast; NCI/ADR-RES ovarian; T-47D breast; BT-549 breast; MDA-MB-435 melanoma; SW-620 colon; MCF7 breast; HCT-116 colon; HCC-2998 colon; KM12 colon; OVCAR-3 ovarian.
Experiment in all cases: NCI-60 one-dose screen, 48 h (100 = growth as untreated, 0 = no growth, -100 = all killed)
Common to all, as to settings: 10 µM unless noted

The panel holds about 83,000 compounds, 20% with a hit somewhere; the sample as a whole holds those more often.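 Single-concentration screen, 48 h exposure, 96-well plates. Endpoint: percent growth. Below 10 = active.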 Unmarked numbers belong to inactive results. Active and inactive are the calls of the source.

`C[C@@H]1C[C@H]2C(=O)OCC(NC(=O)[C@H](Cc3cc(F)cc(F)c3)NC(=O)Nc3ccc(Cl)cc3F)C(=O)N3CCC[C@H]3C(=O)N3CCCC[C@H]3C(=O)N[C@@H](C)C(=O)N2C1` (stereo partly specified): the growth in the test with SR leukemia was 21.8%; in the test on RPMI-8226 leukemia it was 12.8%; in the test on OVCAR-8 ovarian, 20%; in the test with OVCAR-5 ovarian, 31.9%; in the test with OVCAR-4 ovarian it was 23.6%; in the test on SK-OV-3 ovarian, 27.5%. For the same molecule, the growth in the test with IGROV1 ovarian is 40.5%; in the test with HS 578T breast, 32.7%; in the test with NCI/ADR-RES ovarian, 24%; with T-47D breast it was 28.8%; with BT-549 breast, 21.4%; in the test on MDA-MB-435 melanoma it was 19.9%. Moreover, the growth is 37.7% in the test with SW-620 colon; 12.6% in the test on MCF7 breast; -6.65% (active) with HCT-116 colon; 15.8% in the test on HCC-2998 colon; 36.1% in the test on KM12 colon.

On to `NS(=O)(=O)Oc1ccc2nc(Nc3ccc(F)c(F)c3)ccc2c1`, for which the growth in the test with SR leukemia is 60.5%; in the test with RPMI-8226 leukemia it was 86.7%; in the test on OVCAR-8 ovarian, 96.1%; in the test with OVCAR-5 ovarian, 91.6%; in the test with OVCAR-4 ovarian it was 88.9%; in the test with SK-OV-3 ovarian, 111%. The growth in the test on IGROV1 ovarian was 94.4%; in the test with HS 578T breast, 104%; in the test with NCI/ADR-RES ovarian it was 94.6%; in the test with T-47D breast it was 90%; in the test on MDA-MB-435 melanoma, 89%; with SW-620 colon, 105%. The growth in the test with MCF7 breast was 93.2%; in the test on HCT-116 colon it was 92.2%; with HCC-2998 colon it was 90.3%; in the test on KM12 colon it was 58.9%.

Consider `CCN1C(=O)N(CC)C2SC(N/N=C/c3ccc(F)cc3)=NC21` (stereo unspecified), for which the growth in the test on SR leukemia is 19.4%; with RPMI-8226 leukemia, 19.6%; in the test with OVCAR-8 ovarian, 2.03% (active); in the test with OVCAR-5 ovarian, 48.4%; in the test on OVCAR-4 ovarian, 67.2%; in the test with SK-OV-3 ovarian, 36.6%. The growth in the test with IGROV1 ovarian is 25.1%; in the test on HS 578T breast it was 11.9%; in the test on NCI/ADR-RES ovarian, 0.946% (active); in the test with T-47D breast, 64.8%; in the test on BT-549 breast, -28.4% (active); in the test on MDA-MB-435 melanoma, -35.8% (active). Moreover, the growth in the test with SW-620 colon is 20.8%; with MCF7 breast, 17.5%; with HCT-116 colon it was 13.7%; with KM12 colon, 11.1%.

Turning to `CC(C)(C)OC(=O)N1CCN(S(=O)(=O)/N=C2\NC(=O)NC2=C(Cl)Cl)CC1`, the growth was 23.6% with SR leukemia; 84.7% in the test on RPMI-8226 leukemia; 100% with OVCAR-8 ovarian; 101% with OVCAR-5 ovarian; 100% in the test on OVCAR-4 ovarian; 84% in the test on IGROV1 ovarian. The growth in the test on OVCAR-3 ovarian is 104%; in the test on HS 578T breast, 72.9%; in the test on NCI/ADR-RES ovarian it was 99%; with T-47D breast, 75.3%; in the test with BT-549 breast, 101%; with MDA-MB-435 melanoma, 103%. In addition, the growth in the test on SW-620 colon was 34.3%; in the test on MCF7 breast it was 79.7%; in the test with HCT-116 colon, 98%; with HCC-2998 colon it was 75%; with KM12 colon, 107%.

Take `O=C1c2cc(Br)ccc2-n2c1nc1cc(Br)ccc1c2=O`: the growth with SR leukemia is 65.8%; with RPMI-8226 leukemia it was 75.8%; in the test with OVCAR-8 ovarian, 78.3%; in the test on OVCAR-5 ovarian, 90.8%; in the test with OVCAR-4 ovarian, 64.7%; in the test on IGROV1 ovarian, 59.8%. The growth with OVCAR-3 ovarian was 47.3%; with HS 578T breast, 96.1%; in the test with NCI/ADR-RES ovarian, 84.2%; in the test with T-47D breast, 79.7%; in the test on BT-549 breast it was 124%; in the test on MDA-MB-435 melanoma it was -85.6% (active). In addition, the growth in the test on SW-620 colon is 68%; with MCF7 breast it was 59.3%; in the test with HCT-116 colon it was 81.8%; in the test on HCC-2998 colon it was 108%; in the test with KM12 colon, 77.5%.

`COc1ccc(S(=O)(=O)NCCCNc2nccc(-n3cnc4ccccc43)n2)cc1`: the growth in the test with SR leukemia is 77.6%; in the test with RPMI-8226 leukemia it was 78.6%; in the test with OVCAR-8 ovarian it was 93.7%; in the test on OVCAR-5 ovarian it was 99.6%; with OVCAR-4 ovarian, 77.4%; in the test with IGROV1 ovarian, 91.4%. For the same molecule, the growth was 105% in the test on OVCAR-3 ovarian; 84.8% with HS 578T breast; 105% in the test on NCI/ADR-RES ovarian; 66.3% with T-47D breast; 92.9% in the test on BT-549 breast; 98.7% in the test with MDA-MB-435 melanoma. For the same molecule, the growth with SW-620 colon is 104%; in the test with MCF7 breast, 85.1%; in the test on HCT-116 colon it was 89.9%; in the test with HCC-2998 colon, 111%; in the test on KM12 colon it was 84.1%.

Take `CC[C@]12C=CCN3CC[C@]4(C(=C(C(=O)OC)C1)Nc1cc5c(cc14)[C@@H]1[C@H](O5)[C@@H](O)[C@@]4(CC)CC(C(=O)OC)=C5Nc6cc(OC)ccc6[C@@]56CCN1[C@@H]46)[C@@H]32`: the growth in the test with SR leukemia is 5.56% (active); in the test with RPMI-8226 leukemia it was -23.3% (active); in the test with OVCAR-8 ovarian, 19.5%; in the test with OVCAR-5 ovarian it was 25.4%; with OVCAR-4 ovarian, 31.2%; in the test on SK-OV-3 ovarian it was 25%. For the same molecule, the growth in the test with HS 578T breast is 11.6%; in the test on NCI/ADR-RES ovarian it was 12.4%; in the test with T-47D breast it was 9.28% (active); in the test with BT-549 breast it was 37.8%; with MDA-MB-435 melanoma, -12.5% (active); in the test with SW-620 colon, 3.27% (active). Further, the growth with MCF7 breast was 6.01% (active); in the test with HCT-116 colon, -87.2% (active); in the test on HCC-2998 colon it was -58.7% (active); in the test on KM12 colon, 9.56% (active).
